Giardia kill: Small Molecules that selectively kill Giardia lamblia: qHTS | Giardia lamblia trophozoite viability | activity change, % at 7.66 µM, hits read low | hit rate 0.15% among 340,000 | AID 540267, 2011; in the data active means activity change below about -80%; inconclusive means between about -30% and that limit;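 further: parasites exposed to compound for two days anaerobically before the ATP read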
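Anaerobic 48 hrs incubation at 37 deg C of 100 trophozoites/well with test compounds; ATPLite 1-Step luminescence, 15-30 min RT, reports cellular ATP as viability.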
TDP1 inh: qHTS Assay for Inhibitors of Tyrosyl-DNA Phosphodiesterase (TDP1) | recombinant TDP1, AlphaScreen DNA substrate cleavage | Potency, µM (highest dose often 130 µM), for the others: top-dose activity change, negative = inhibition, most hits filed as inhibitors | hit rate 0.28% among 350,000 | Tyrosyl-DNA phosphodiesterase 1 (Homo sapiens), Q9NUW8; further: potency means the concentration at half of the fitted maximal effect; nearly all actives have a fitted effect of over 40% in size
Target sequence (Q9NUW8 whole entry, looked up): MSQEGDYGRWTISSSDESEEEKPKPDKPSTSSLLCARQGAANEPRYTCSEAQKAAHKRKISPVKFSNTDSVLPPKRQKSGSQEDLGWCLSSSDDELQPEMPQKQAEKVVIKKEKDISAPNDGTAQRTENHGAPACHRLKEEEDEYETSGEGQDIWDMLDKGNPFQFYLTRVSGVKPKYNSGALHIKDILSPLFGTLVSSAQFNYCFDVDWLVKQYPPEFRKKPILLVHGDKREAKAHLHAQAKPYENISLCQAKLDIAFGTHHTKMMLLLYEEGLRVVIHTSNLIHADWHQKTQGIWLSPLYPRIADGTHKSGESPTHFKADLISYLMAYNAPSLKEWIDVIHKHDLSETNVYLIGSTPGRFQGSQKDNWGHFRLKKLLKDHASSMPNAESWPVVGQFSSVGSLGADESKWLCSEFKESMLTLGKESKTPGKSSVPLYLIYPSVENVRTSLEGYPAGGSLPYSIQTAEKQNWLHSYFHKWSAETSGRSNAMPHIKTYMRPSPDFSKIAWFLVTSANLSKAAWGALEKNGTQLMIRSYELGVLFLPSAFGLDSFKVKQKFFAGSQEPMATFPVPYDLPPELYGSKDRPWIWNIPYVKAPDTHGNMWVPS
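E. coli-derived human Tdp1, 1 nM final. Cpd preinc 15 min RT; substrate 15 nM final, 5 min RT; AS bead mix 10 ug/ml final, 10 min RT. Signal loss = tyrosine-FITC cleavage. No-enzyme wells = max signal.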
DT40 TDP1 CPT: qHTS for Inhibitors of human tyrosyl-DNA phosphodiesterase 1 (TDP1): qHTS in cells in presence of CPT | hit rate 12% among 420,000 | Potency, µM (top dose mostly 46.2 µM), for the others: at the highest dose activity change, negative = growth inhibition, usual class: inhibitors | chicken DT40 Tdp1-/-;hTDP1 cells + 20 nM CPT, ATP luminescence, 48 h; further: potency means the concentration at half of the fitted maximal effect; nearly all actives have a fitted effect of over 55% in size
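Chicken DT40 Tdp1-/- cells complemented with human TDP1, 400 cells/well, exposed to compounds plus 20 nM camptothecin for at least 48 h at 37 C; viability read as ATP content by CellTiter-Glo luminescence.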
IL-1B inflam inh: qHTS for Inhibitors of Inflammasome Signaling: IL-1-beta AlphaLISA Primary Screen; THP-1 LPS/ATP IL-1B secretion, AlphaLISA, 16 h; active compounds read low; activity change, % at 57.5 µM; hit rate 4.7% among 360,000; AID 743279, 2014; in the data active means activity change below about -50%; inconclusive means mostly about -30% to -49%
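Secreted IL-1B measured by AlphaLISA bead assay after 16 h compound exposure of THP-1 cells; compounds (final up to 57.5 uM) added 1 h before LPS (250 ng/mL) and ATP (1.25 mM) stimulation; lower signal means less secretion.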
ELG1 DNA repair: qHTS screen for small molecules that inhibit ELG1-dependent DNA repair in human embryonic kidney (HEK293T) cells expressing luciferase-tagged ELG1 | Potency, µM (doses to about 46.1 µM), for inactives: top-dose activity change, negative = inhibition, usual class: inhibitors | hit rate 2.3% among 330,000 | AID 504467, 2011 | HEK293T ELG1-luciferase reporter, luminescence, 16 h; DNA damage induced by 5-fluorouridine; further: potency means the concentration at half of the fitted maximal effect; nearly all actives have a fitted effect of over 55% in size
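Quantitative HTS, concentration-response format. 2,000 cells/well co-treated with 5-fluorouridine and compound, 16 hr in 5% CO2 at 37 °C; ONE-Glo luminescence read after 30 min.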
TDP1 cell noCPT: qHTS for Inhibitors of human tyrosyl-DNA phosphodiesterase 1 (TDP1): qHTS in cells in absence of CPT. DT40 Tdp1-/- hTDP1 cells, no CPT, ATP luminescence, 48 h. Potency, µM (highest dose often 46.2 µM), without a hit: at the highest dose activity change, negative = growth inhibition, usual class: inhibitors. hit rate 15% among 420,000; further: potency means the concentration at half of the fitted maximal effect; nearly all actives have a fitted effect of over 55% in size
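Chicken DT40 Tdp1-/- cells stably complemented with human TDP1 were seeded at 400 cells/well with DMSO in place of 20 nM camptothecin. After compound pinning, cells grew at least 48 hr at 37 °C; viability read by CellTiter-Glo luminescence.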
Numbers without * were called inactive; u = inconclusive; x = no result given; [ ] = dose if it differs, or a comment. This is a sample that favours compounds with a hit; in the whole collection about 19% have one here. Unless noted, the call rests on the fitted dose curve; in most records, active means well fitted curve in the direction sought with a large enough effect; inconclusive means small, poorly fitted or top-dose-only effect, or another doubt; inactive means no such curve, though single readings can be large; an effect the other way counts as inactive or inconclusive. On the % scale 0 is the no-effect control and ±100 the full control effect.

SMILES	Giardia kill	TDP1 inh	DT40 TDP1 CPT	IL-1B inflam inh	ELG1 DNA repair	TDP1 cell noCPT
CCOC(=O)c1c(C)c(P(=S)(N2CCOCC2)N2CCOCC2)n(C)c1C	2.5	3.9%	-4.0%	-3.5	16.4µM*	-1.9%
O=C1NC(=S)N(c2ccccc2F)C(=O)/C1=C\c1cccs1	12.3	-5.7%	20.6µM*	-90.5*	u	u
CC(=O)OC1C(=O)[C@]2(C)C(O)CC3OC[C@]3(OC(C)=O)C2[C@@H](OC(=O)c2ccccc2)[C@]2(O)CC(O)C(C)=C1C2(C)C (stereo not given in full)	x	10.9%[56.1 µM]	u	x	x	3.66µM*
C[C@H](NC(=O)[C@@H](N)Cc1ccc(O)cc1)C(=O)N[C@@H](Cc1ccccc1)C(=O)N[C@@H](Cc1ccccc1)C(N)=O	x	2.4%	-2.1%[4.12 µM]	x	x	-6.0%[4.12 µM]
CCCCCCn1c(=O)c(C(=O)Nc2nc(CC(=O)OCC)cs2)c(O)c2ccccc21	-4.9	5.0%	3.66µM*	3.1	1.64µM*	3.66µM*
O=S(=O)(c1cccc(C(F)(F)F)c1)N1Cc2ccccc2-n2nncc2C1	x	x	23.1µM*	15.2	x	9.2µM*
C=CCn1c(O)c(C(CC)=Nc2ccc(N(C)C)cc2)c(=O)[nH]c1=O	8.3	0.0%	-21.1%	x	-23.4%	u
CN1CCc2nc3sc(C#N)c(N)c3c(-c3cccs3)c2C1	1.3	7.1%	u	-8.2	-15.7%	20.6µM*
Cc1ccc(/C=C2/C(=O)NC(=O)N(C)C2=O)cc1	13.6	-5.9%	-0.5%	13.8	-1.5%	-2.3%
CC[C@@]1(O)C(=O)OCc2c1cc1n(c2=O)-c2cc3ccccc3nc2C1	x	4.3%	x	x	x	x
OC(c1ccc(Cl)cc1)(c1ccc(Cl)cc1)C(Cl)(Cl)Cl	x	-0.3%	x	x	x	x
Cc1nn(C)c(C)c1-c1cccc2c1CCC(N(C)C)C2 (stereo not given)	x	4.1%	x	x	x	x
CCOc1ccccc1N1CCN(Cc2cccc(OC)c2OC)CC1	-4.9	-1.0%	u	8.7	-12.2%	u
Nc1c(C(=O)Nc2cccc(F)c2)sc2nc(-c3cccs3)ccc12	x	x	u	x	x	-29.4%
CCCCC/C=C\C/C=C\C/C=C\C/C=C\CCCC(=O)NC1CC1	x	-7.1%	x	x	x	x
C/C(=N\NC(N)=S)C12CC3CC(CC(C3)C1)C2	6.6	5.9%	23.1µM*	u	u	14.6µM*
CCCC(CCC)C(=O)OC[N+](C)(C)CCOC(=O)C(O)(c1ccccc1)C1CCCC1 (stereo not given)	4.2	-10.1%	u	u	4.0%	11.6µM*
CN1CCC(N(C)c2nc(-c3ccc([N+](=O)[O-])cc3)nc3ccccc23)CC1	5.7	0.0%	8.2µM*	-96.2*	u	11.6µM*
COc1cc(CNCCc2c[nH]c3ccccc23)cc(OC)c1	14.9	x	u	-79.6*	-11.8%	23.1µM*
COc1cccc(NP(=O)(Oc2ccccc2)Oc2ccccc2)c1	1.8	2.7%	5.17µM*	u	u	3.66µM*
Cc1cccc(NC(=O)N[C@@H]2N=C(c3ccccc3)c3ccccc3N(CC(=O)c3ccccc3C)C2=O)c1	x	10.5%	x	x	x	x
CC1=CCCC2C1(C)CCC(C)C2(C)CC/C(C)=C/C[n+]1cn(C)c2c(N)ncnc21 (stereo not given)	x	9.6%[56.1 µM]	u	x	x	u
CCOP(=S)(OCC)O/N=C(\C#N)c1ccccc1	x	x	-1.4%	x	x	-28.1%
c1cnc(N2CCCC3(CCNCC3)C2)nc1	x	x	-2.1%	x	x	-23.5%
Cc1ccc(S(=O)(=O)N2Cc3cc(N4CCOCC4)ccc3-n3nncc3C2)cc1	x	x	-28.4%	-12.7	x	u
SMILES	Giardia kill	TDP1 inh	DT40 TDP1 CPT	IL-1B inflam inh	ELG1 DNA repair	TDP1 cell noCPT
COC(=O)[C@]12OC[C@]34C([C@@H](O)[C@@H]1O)[C@]1(C)CC(=O)C(O)=C(C)[C@@H]1C[C@H]3OC(=O)[C@H](O)[C@@H]24 (stereo not given in full)	0.5	0.0%	2.91µM*	-23.0	u	1.46µM*
CC1=C(C)[N+](=O)C2CCCCC2N1[O-] (stereo not given)	13.0	1.1%	u	-8.7	1.3%	4.7%
CCCn1c(C)c(C(=O)c2ccc3ccccc3c2)c2ccccc21	x	-10.4%[56.1 µM]	x	x	x	x
Cc1cccc(CNCCc2c[nH]c3ccccc23)c1	-19.2	6.8%	16.4µM*	-74.9*	9.4%	13µM*
CN(C)[C@@H]1C(=O)C(C(N)=O)=C(O)[C@@]2(O)C(=O)C3=C(O)c4c(O)cccc4[C@@](C)(O)C3[C@H](O)C12 (stereo not given in full)	23.8	x	u	17.6	1.5%	18.4µM*
CC(C)(C)NCc1cccn1-c1sc2c(c1C#N)CCCC2	-12.2	-6.7%	u	-18.1	-17.6%	-29.2%
Cc1nnc(NC(=O)c2cccn(Cc3cccc([N+](=O)[O-])c3)c2=O)s1	x	7.8%	-12.5%	x	x	-4.7%
CCN(CC)C(=O)c1ccc(NC(=O)c2cccc(S(=O)(=O)N3CCN(Cc4ccccc4)CC3)c2)cc1	-21.7	x	18.4µM*	u	u	13µM*
COC(=O)C1=C(c2cc3ccccc3s2)C[C@@H]2CC[C@H]1N2C(=O)N1CCC(C)CC1	36.1	x	5.17µM*	-19.1	x	2.59µM*
C#CCN(C[C@@H]1[C@@H](OC(=O)Nc2c(C)noc2C)[C@@H](OC(=O)Nc2c(C)noc2C)Cn2c(=O)n(CCCCCC)c(=O)n21)S(=O)(=O)c1ccc(C)cc1	x	x	18.4µM*	-59.5*	x	20.6µM*
CC(C)Oc1cc(-n2c(=S)[nH]c3ccccc3c2=O)c(Cl)cc1Cl	-7.6	7.9%	u	28.6	13.6%	16.4µM*
CCNC(=S)NCCC1=c2ccccc2=N/C1=C\c1c(O)n(C)c(=O)n(C)c1=O	-16.0	-3.5%	u	0.0	u	20.6µM*
CC(C)C[C@H](NC(=O)[C@H](Cc1ccccc1)NC(=O)CNC(=O)[C@@H](NC(=O)[C@@H](N)Cc1ccc(O)cc1)[C@H](C)O)C(=O)N[C@H](C(=O)O)[C@H](C)O	x	-1.2%	-25.3%[4.12 µM]	x	x	-6.3%[4.12 µM]
O=C(Cc1ccc(N(CCCl)CCCl)cc1)NC(Cc1ccc(Cl)cc1)C(=O)O (stereo not given)	4.5	5.3%	u	0.0	-4.0%	u
